We go through 40 sequences from the supplement of paper PMC6555819.

The test system of this assay is VDR:RXRa (NR concentration 270 nM, RXRa partner concentration 90 nM). Nature of the assay: PBM binding z-score (relative to random genomic background probes); higher = stronger binding; sequences stand for … in GC…GCGATTGACAGCGTAGAATGAAGG
The protocol:
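Protein-binding microarray (Agilent 4x180K custom design, double-stranded 60-nt probes: 5' GC cap, 34-nt variable region, 24-nt constant primer region; full probe sequence given). Purified or IVT nuclear receptor:RXRα heterodimers (3:1 NR:RXRα, mostly 270:90 nM) or homodimers were incubated for 1 h in PBS with 2% milk and no ligand, then detected with Alexa488 antibodies. Fluorescence from o1-orientation probes (~5 replicates averaged) was converted to z-scores against 500 random hg19 background probes. Variable regions are seed direct-repeat (DR0–DR5) sites, all their single-nucleotide variants and half-site ablations.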
CTCGAAACGTCGTGCTCAGGTGAGTATACCAAAC displayed a PBM binding z-score of -0.365.

For CCAGAGAGGTGAAAGGTAACTCAGTCTGGTACGC, the PBM binding z-score turned out to be 1.64.

As to ATATGTAGGTGACATCCGGGTCATTCAGGCTATG, the PBM binding z-score stood at 4.

TCTTGTAGATCAAGCAGGGTAAGAAAGCCTGAGT registered a PBM binding z-score of 0.33.

Sequence CATACAGGGTCAGCTAGGCCAGATTAGGGACGGC had a PBM binding z-score of 3.94.

On to CGAACTAGGTCAGAACAGGACACTGAAGGATGAT, for which the PBM binding z-score worked out at 1.14.

In the case of CTCGAAAGGGCGGTTGAGGTGAGTATACGGATAA, the PBM binding z-score is -0.045.

With AGAATGAGGTTATTAAGATCAGGGAGTTGCGGTC, the PBM binding z-score turned out to be 2.3.

AGTCAAAGTTCATCTAGGTAGCGTAAGATATGCT: the PBM binding z-score was found to be 4.94.

The sequence TCTAGTTGGTCAAAGGTCACACACTCGAAATGCG came in with a PBM binding z-score of 5.37.

For ACAGACAGGTGATGAATGTAACTCAGGCTATCAT, the PBM binding z-score was -0.0862.

With CCGAGTAGGTGATGGGGCATTCAGGCAACGGTGA, the PBM binding z-score was -0.461.

GCTCGTAGATCAAGGTTAAGAAAGACTAAGCTAA displayed a PBM binding z-score of -0.0501.

The sequence TCTTGTAGATCAATAAAGGTTAAGAAAGTGCGCT displayed a PBM binding z-score of 2.18.

For TCTATTAGTTGCTTAGGGCAACCGAAACAGCGGA, the PBM binding z-score is 0.49.

Turning to AGTCAACGTTCAGGACGAGGTAACGTAAAGCACG, the PBM binding z-score was -0.317.

The sequence GATACAGGGTCAGCTAGAGGCCAGAATATGGAAA displayed a PBM binding z-score of 3.19.

The sequence TAAATGAGGTTAAAGATCAGGGAACGTGGCGTCG had a PBM binding z-score of 2.22.

In the case of CCAGACAGGTGAAACGTAACTCAGTCTGGTACGC, the PBM binding z-score is -0.217.

GCTTGTAGACCAAGGTTAAGAAAGACTAAGCTAA: the PBM binding z-score was found to be 0.0143.

With CGTCGAAGGTCATAGGAGGTCAGTGAAGACAGAT, the PBM binding z-score turned out to be 6.76.

AATACAGGGTCACTAAGCCAGAGTAGGTACGAAT: the PBM binding z-score came to 4.02.

TCATATAGGTAAAAGGCGAAAGTCGGTGTGGTAA had a PBM binding z-score of 0.679.

GCGACTGGGGCATAAGCAGGTTACCATAACTTAA returned a PBM binding z-score of -0.0344.

Take CGAACTAGGTCATCCAGTACAGTGAATACATTGA: the PBM binding z-score came to 5.08.

Consider CCTGCTAGGTCATGGTCTGCTAATCTACAGTATG, for which the PBM binding z-score was determined as 1.58.

Consider CGAACGAGGGTATGAGTTGATAGCAAATGCCGAT, for which the PBM binding z-score was -0.175.

Regarding CGTCCCAGGTCAGCAGGTCAGTGAAAGCGACGTG, the PBM binding z-score is 2.54.

Consider AGTCCAAGTTCAGGACGAGGTAACGTAAAGCACG, for which the PBM binding z-score was 2.51.

As for CCTTACGGGTCACGAGGTAATAGCACGACGAGCG, the PBM binding z-score worked out at 4.18.

In turn, CCGAGTAGGATATGGGGCATTCAGGCAACGGTGA returned a PBM binding z-score of -0.284.

With CCTACTGGGCCAAAAAGGTCCTTGATGCCGATAA, the PBM binding z-score is -0.189.

On to TATACAGGGTTAAAGGCCAGAGTACGAATGTCGA, for which the PBM binding z-score is 2.09.

The sequence GTAGACAGGTGAAACGCAGGTAACTCAGGGTGGC came in with a PBM binding z-score of -0.214.

Sequence GGAACGAGGGCATTCGAGTTGATAGGATGGCGAT had a PBM binding z-score of 3.74.

With GGATATAGGTAATACAAGGTGAAAGTCCGATTGT, the PBM binding z-score is 0.64.

CAGACTGGGGCAAAGGTTACCATACTCAGTACGA yielded a PBM binding z-score of 1.93.

ACTATTAGTTGACTTAGGGCAACCGATACGACGC had a PBM binding z-score of 0.152.

TTACCAAGGCGAAGGTCGTTGATCCCTCTGTAGA had a PBM binding z-score of 0.836.

With GCGACTGGGGCAAAGCAGTTTACCATAAGGTTGG, the PBM binding z-score is 0.278.
